Measured values from PubChem BioAssay (NCI).
Compounds without any hit were thinned out: in the full panel of roughly 83,000, 20% have a hit.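 The test compound was applied at a single concentration to cells in 96-well plates for 48 hours, and percent growth was recorded.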 Values without a mark were called inactive. Active and inactive are the calls of the source. How the source made its calls: active means growth percent below 10; inactive means the rest.

Assays:
Assay in all cases: NCI-60 one-dose screen, 48 h (100 = growth as untreated, 0 = no growth, -100 = all killed)
Conditions in all cases: 10 µM unless noted
HCT-15 colon = test system: HCT-15 colon
HT29 colon = test system: HT29 colon
SNB-75 CNS = test system: SNB-75 CNS
SNB-19 CNS = test system: SNB-19 CNS
U251 CNS = test system: U251 CNS
PC-3 prostate = test system: PC-3 prostate
SK-MEL-5 melanoma = test system: SK-MEL-5 melanoma
UACC-62 melanoma = test system: UACC-62 melanoma
LOX IMVI melanoma = test system: LOX IMVI melanoma
SK-MEL-28 melanoma = test system: SK-MEL-28 melanoma

Row | Compound | growth (HCT-15 colon) | growth (HT29 colon) | growth (SNB-75 CNS) | growth (SNB-19 CNS) | growth (U251 CNS) | growth (PC-3 prostate) | growth (SK-MEL-5 melanoma) | growth (UACC-62 melanoma) | growth (LOX IMVI melanoma) | growth (SK-MEL-28 melanoma)
1 | COc1ncc(-c2ccc3nccc(-c4ccnnc4)c3c2)cc1NS(=O)(=O)c1ccc(F)cc1F | -15% (active) | -10.4% (active) | -29.8% (active) | -42.8% (active) | -62.3% (active) | -0.788% (active) | -95.8% (active) | -67.4% (active) | -42.8% (active) | -17.4% (active)
2 | Cc1c(NC(=O)OC[C@@H]2COCCN2)cn2ncnc(Nc3ccc4c(cnn4Cc4cccc(F)c4)c3)c12 | 4.13% (active) | -6.28% (active) | -70.7% (active) | 6.8% (active) | -6.22% (active) | 9.24% (active) | -46.4% (active) | -14.7% (active) | -11% (active) | -10.1% (active)
3 | COc1cnc2c(c1)C(=O)c1c-2n(CCCN2CCC(O)CC2)c(=O)c2cc(Cl)ccc12 | -71.5% (active) | -54.6% (active) | 49.1% | 34.2% | -76.7% (active) | 41.9% | 50.7% | 24.5% | -86.3% (active) | 102%
4 | CC[C@@H]1C(=O)N(C)c2cnc(Nc3ccc(C(=O)NC4CCN(C)CC4)cc3OC)nc2N1C1CCCC1 | 4.6% (active) | -3.91% (active) | -0.626% (active) | 31.3% | 12.7% | 28% | -80.6% (active) | 11.6% | -73.5% (active) | 34.4%
5 | CN(C)CCOC(=O)Nc1nc2ccc(Sc3ccccc3)cc2[nH]1 | 33.2% | 1.58% (active) | -10.2% (active) | 36.4% | 26.5% | 28% | 19.3% | 42.4% | 32.1% | 63.7%
6 | O=C1C=CC2(NN=C(c3ccccc3)N2c2ccc(Cl)cc2)c2cccc(O)c21 (stereo not given) | 18.7% | 73% | 33.1% | 34.8% | 18.1% | 39.1% | -70.2% (active) | -33.1% (active) | 2.09% (active) | 52.6%
7 | CN(C)CCn1c(=O)c2c3cc4c(cc3n(CCN(C)C)c2c2ccc(Cl)cc21)OCO4 | 43.3% | 25.1% | 70.8% | 34.3% | 44.6% | 36.2% | 52.8% | 76.9% | -88.2% (active) | 87%
8 | NC1(C(=O)N[C@@H](CCO)c2ccc(Cl)cc2)CCN(c2ncnc3[nH]ccc23)CC1 | 58.1% | 23.5% | -46.8% (active) | 43.5% | 34.6% | 49.8% | 70.5% | -15.6% (active) | 40.3% | 24.7%
9 | CO[C@@H](C)Cn1c(=O)n(C)c2cnc3ccc(-c4cncc(C(C)(C)O)c4)cc3c21 | 7.42% (active) | 2.26% (active) | -41.8% (active) | 8.17% (active) | 2.44% (active) | 7.66% (active) | -96.5% (active) | -37.6% (active) | -33.8% (active) | -8.17% (active)
10 | Cc1[nH]n(C(N)=S)c(=O)c1N=Nc1ccc(S(=O)(=O)Nc2ccncn2)cc1 | 113% | 105% | 73.7% | 99.8% | 113% | 77.1% | 94.6% | 101% | 87.4% | 98.9%
11 | Cc1cccc(C)c1N1C(c2ccccc2)=NNC12C=CC(=O)c1c(O)cccc12 (stereo not given) | 32.8% | 89.4% | 96.7% | 69.7% | 40.9% | 38.8% | -37.2% (active) | 24.5% | 7.95% (active) | 110%
12 | N#CC[C@H](C1CCCC1)n1cc(-c2ncnc3[nH]ccc23)cn1 | 89.7% | 62.9% | 33.8% | 90.7% | 63.9% | 59% | 84.8% | 82% | 55.3% | 79.9%
13 | CCCCN1C(=O)c2cccc3c(-c4ccc5c(c4)ncn5C4CCCCC4)ccc(c23)C1=O | 106% | 84.1% | 92.3% | 106% | 98.3% | 94.3% | 107% | 92.8% | 102% | 117%
14 | O=C(Cn1cncn1)Nc1ccc(-c2nc3ccccc3s2)cc1 | 101% | 105% | 92.1% | 93% | 90% | 85.8% | 86.7% | 95.2% | 99.3% | 111%
15 | Cc1nc(N)sc1-c1ccnc(Nc2ccc(N3CCOCC3)cc2)n1 | 44.7% | 25.5% | -11% (active) | 29.9% | 27.9% | 38.3% | 70.8% | 41.6% | 29.6% | 61.5%
16 | C[C@@H](Oc1cc(-n2cnc3ccc(CN4CCN(C)CC4)cc32)sc1C(N)=O)c1ccccc1C(F)(F)F | 6.53% (active) | 4.62% (active) | -5.55% (active) | 26.1% | 29.1% | 32.9% | 4.6% (active) | 51.1% | 4.53% (active) | 38%
17 | Cc1cc(C(=O)NOCCO)c(Nc2ccc(I)cc2F)n(C)c1=O | 67.5% | 7.17% (active) | 83.8% | 57.9% | 51.8% | 106% | 50.4% | -1.84% (active) | 26.3% | 1.47% (active)
18 | Cc1ccc(N)cc1CN1C(=O)c2ccccc2C1=O | 101% | 85.5% | 87% | 102% | 102% | 90.1% | 103% | 103% | 101% | 110%
19 | C=CCN(/C=C1/C(=O)O[C@H](COC)[C@@]2(C)C1=C(O)C(=O)C1=C2[C@H](OC(C)=O)C[C@]2(C)C(=O)CC[C@@H]12)CC=C | 24.2% | 13.7% | -25.3% (active) | 26.2% | 21.1% | 18.6% | 7.65% (active) | -21% (active) | 20.3% | 24.4%
20 | CCN(CC)CCCC(C)Nc1cc(-c2ccc(C(F)(F)F)cc2)c(C#N)c2nc3ccccc3n12 (stereo not given) | 3.48% (active) | -2.76% (active) | -56.1% (active) | 34.9% | 3.09% (active) | 22.1% | -89.9% (active) | -67.3% (active) | -80.6% (active) | -64.7% (active)
21 | CCCCn1c(C)nc2cc(Nc3nc(N4CCCCC4)nc4nc[nH]c34)ccc21 | 52.9% | 59.8% | 11.4% | 73.3% | 58.5% | 25.7% | -31.7% (active) | 45.4% | 33.7% | 76%
22 | COc1cc2c(cc1O)c(=O)n(CCN(C)C)c1c3cc4c(cc3ncc21)OCO4 | 2.84% (active) | 8.08% (active) | -37.2% (active) | -0.441% (active) | -49% (active) | -9.82% (active) | -50.9% (active) | -54.2% (active) | -56.3% (active) | -7.55% (active)
23 | CC1(/C=N/NC(N)=S)NC(=O)NC1=O (stereo not given) | 104% | 93.3% | 90.6% | 108% | 94.5% | 93% | 100% | 95.6% | 101% | 117%
24 | Cc1ccc(F)c(NC(=O)Nc2ccc(-c3cccc4[nH]nc(N)c34)cc2)c1 | 7.06% (active) | 2.74% (active) | 29.8% | 27.2% | 12.9% | 30.8% | 34.6% | 37.1% | -8.35% (active) | 36.1%
25 | Cc1ccc(-n2nc(C(C)(C)C)cc2NC(=O)NCc2cc(F)ccc2Oc2ccc3c(cnn3CCO)c2)cc1 | 17.5% | 5.67% (active) | 32.7% | 48.1% | 31.3% | 33.5% | -19.5% (active) | 7.75% (active) | 5.06% (active) | 0.876% (active)
26 | COc1cnc2c(c1)C(=O)c1c-2n(CCCn2ccnc2)c(=O)c2cc(Cl)ccc12 | 28.9% | -31.5% (active) | 19% | 20.2% | -31% (active) | 24.8% | -49.9% (active) | -43.1% (active) | -52.5% (active) | 52.2%
